These results are taken from PubChem BioAssay (Tox21).

The nature of assay [1]: qHTS assay to test for compound auto fluorescence at 535 nm (green) in HEK293 cells (AID 720680). Background: Quantitative high-throughput screening tests each substance at several concentrations.
Assay [2] in a line: qHTS assay to test for compound auto fluorescence at 460 nm (blue) in HEK293 cell free culture (AID 720681). Put shortly: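 Compounds were added to cell-free DMEM with 10% FBS and fluorescence read directly. The blue channel used 405 nm excitation and 460 nm emission, with triamterene as the reference fluorophore.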
Assay [3] is described as follows: qHTS assay to test for compound auto fluorescence at 535 nm (green) in HEK293 cell free culture (AID 720682). The method in brief: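 Using fluorescein as calibrant, autofluorescence was quantified at 485/535 nm in cell-free DMEM containing 10% FBS after pintool addition of compound or vehicle.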
Assay [4] is described as follows: qHTS assay to test for compound auto fluorescence at 590 nm (red) in HEK293 cell free culture (AID 720683). The method in brief: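 Cell-free wells of DMEM with 10% FBS received compound, and intrinsic fluorescence was read at excitation/emission 540/590 nm. Values expressed as equivalence to Rose Bengal sodium.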
Assay [5] is described as follows: qHTS assay to test for compound auto fluorescence at 590 nm (red) in HepG2 cell free culture (AID 720684). The method in brief: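 Rose Bengal sodium served as the reference for red signal. Test compounds were dispensed into serum-containing MEM (10% FBS) without cells, and plates were read at 540/590 nm.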
A short description of assay [6]: qHTS assay to test for compound auto fluorescence at 460 nm (blue) in HepG2 cell free culture (AID 720685). Put shortly: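 Cell-free plates of MEM plus 10% FBS received 23 nL compound or DMSO vehicle; blue-channel (405/460 nm) intensity scored against triamterene as reference fluorophore.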
The nature of assay [7]: qHTS assay to test for compound auto fluorescence at 535 nm (green) in HepG2 cell free culture (AID 720686).
Assay [8] is described as follows: qHTS assay to test for compound auto fluorescence at 460 nm (blue) in HepG2 cells (AID 720687). Put shortly: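 HepG2 cells in MEM with 10% FBS, attached overnight at 37 C, were exposed to compound or DMSO for 1 hr at 37 C, 5% CO2. Blue fluorescence was read at 405/460 nm, with triamterene as reference fluorophore.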
The nature of assay [9]: qHTS assay to identify small molecule antagonists of the glucocorticoid receptor (GR) signaling pathway - cell viability counter screen (AID 720693). Also: nearly all actives have a fitted effect of over 55% in size.
Assay [10] in a line: qHTS assay for identifying genotoxic compounds that show differential cytotoxicity against isogenic chicken DT40 cell lines with known DNA damage response pathways - wild type cell line (AID 743012). Also: nearly all actives have a fitted effect of over 60% in size. Also: potency is read from the fitted curve at half-maximal effect. Put shortly: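 Viability of DNA repair-proficient chicken DT40 cells was assessed by CellTiter-Glo luminescence following 40 h compound exposure at 37 C/5% CO2.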
Assay [11] in a line: qHTS assay for identifying genotoxic compounds that show differential cytotoxicity against isogenic chicken DT40 cell lines with known DNA damage response pathways - Rev3 mutant cell line (AID 743014). Also: nearly all actives have a fitted effect of over 55% in size. Also: potency is read from the fitted curve at half-maximal effect.
A short description of assay [12]: qHTS assay for identifying genotoxic compounds that show differential cytotoxicity against isogenic chicken DT40 cell lines with known DNA damage response pathways - Rad54/Ku70 mutant cell line (AID 743015). Also: nearly all actives have a fitted effect of over 60% in size. Also: potency is read from the fitted curve at half-maximal effect.
Assay [13] in a line: qHTS assay to identify small molecule antagonists of the androgen receptor (AR) signaling pathway using the MDA cell line - cell viability counter screen (AID 743041; also: nearly all actives have a fitted effect of over 45% in size). Put shortly: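 Cytotoxicity counter screen: MDA-kb2 AR-luc cells, compound + R1881, 16 h, 37C, 0% CO2; CellTiter-Fluor added at 15.5 h, fluorescence read after 30 min.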
Assay [14] can be described thus: qHTS assay to identify small molecule antagonists of the thyroid receptor (TR) signaling pathway - cell viability counter screen (AID 743064). Also: nearly all actives have a fitted effect of over 50% in size. Put shortly: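 Counter screen for cytotoxicity: compound plus T3 (1 nM final) on GH3.TRE-Luc cells, 23.5 h at 37 °C, then fluorescence viability readout with CellTiter-Fluor.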
Assay [15] is described as follows: qHTS assay to identify small molecule antagonists of the androgen receptor (AR) signaling pathway - cell viability counter screen (AID 743033; also: nearly all actives have a fitted effect of over 45% in size).
Assay [16] addresses Glucocorticoid receptor (Homo sapiens) (UniProt P04150). The assay is described as follows: qHTS assay to identify small molecule agonists of the glucocorticoid receptor (GR) signaling pathway (AID 720691; active = well fitted activation curve with a large enough effect in the signal ratio in the repeat runs, not every such curve was filed as active; the % refers to the signal ratio). The method in brief:
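Compounds in DMSO, alongside positive controls, were added to GR-bla HeLa reporter cells and incubated 18 h at 37 C; GRE-driven beta-lactamase was detected by fluorescence after 2 h with FRET substrate at room temperature.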

For assay [17] the target is unchanged. Kind of assay: qHTS assay to identify small molecule antagonists of the glucocorticoid receptor (GR) signaling pathway (AID 720692; active = well fitted inhibition curve with a large enough effect in the signal ratio in the repeat runs, not every such curve was filed as active; the % refers to the signal ratio). Put shortly: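 In a 1536-well cell format, compounds were added 4 h after seeding GR-bla HeLa cells, together with dexamethasone at 5 nM final; reporter activity was measured by FRET-substrate fluorescence following 18 h at 37 C.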

SMILES strings stand for the structures. Unmarked numbers belong to inactive results. Results filed as inconclusive are left out. Calls of active or inactive are those of the source. Unless noted, calls follow the shape of the dose curve; as a rule, active = well fitted curve in the direction sought with a large enough effect in the repeat runs; inconclusive = weak or mixed curves; inactive = no such curve, though single readings can be large; an effect the other way counts as inactive or inconclusive.
% is scaled to controls: 0 for no effect and ±100 for the full control effect.

Chain of Glucocorticoid receptor (Homo sapiens) (P04150 whole entry, looked up): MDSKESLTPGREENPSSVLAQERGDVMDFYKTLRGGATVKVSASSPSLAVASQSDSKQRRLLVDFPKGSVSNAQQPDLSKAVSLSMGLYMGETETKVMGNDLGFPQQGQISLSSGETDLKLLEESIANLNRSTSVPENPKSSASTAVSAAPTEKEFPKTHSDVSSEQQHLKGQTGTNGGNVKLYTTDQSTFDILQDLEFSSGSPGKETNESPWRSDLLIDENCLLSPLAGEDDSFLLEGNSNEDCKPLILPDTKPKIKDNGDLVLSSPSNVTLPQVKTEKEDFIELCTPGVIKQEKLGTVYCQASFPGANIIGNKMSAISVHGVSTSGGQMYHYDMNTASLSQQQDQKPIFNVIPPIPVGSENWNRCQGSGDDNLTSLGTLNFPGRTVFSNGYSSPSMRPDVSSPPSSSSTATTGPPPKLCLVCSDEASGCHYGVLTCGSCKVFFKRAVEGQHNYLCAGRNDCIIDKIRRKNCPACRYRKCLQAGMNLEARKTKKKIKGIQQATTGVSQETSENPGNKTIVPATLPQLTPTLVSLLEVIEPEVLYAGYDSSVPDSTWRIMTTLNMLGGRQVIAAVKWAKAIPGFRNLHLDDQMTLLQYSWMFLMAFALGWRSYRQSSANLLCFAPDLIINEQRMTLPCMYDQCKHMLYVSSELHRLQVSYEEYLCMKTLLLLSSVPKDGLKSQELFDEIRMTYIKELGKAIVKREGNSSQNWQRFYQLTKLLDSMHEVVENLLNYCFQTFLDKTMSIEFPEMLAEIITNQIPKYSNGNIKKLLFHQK

On to `CC(CC(=O)Cl)CC(C)(C)C` (centres undefined), for which the compound was called inactive in assay [1], in assay [2], in [3], in assay [4], in [5] and in assay [6]. Besides, the result in assay [7], in assay [8], in [9] and in [13] was inactive. In addition, the Potency result in [10], in assay [11], in assay [12] and in [14] was “inactive” throughout.

As for `COC(=O)c1c(C)cc(O)c(C)c1O`, the call in assay [1], in assay [2], in [3], in assay [4], in [5] and in assay [6] was inactive. The result in [7], in assay [8], in assay [9] and in assay [15] was inactive. In addition, the Potency in assay [10] is 61.1 µM (active); in [11], 54.5 µM (active); in assay [12] it was 61.1 µM (active). Also, in assay [14], the Potency entry was “inactive”.

`CNCCc1ccccn1`: in [1], the fluorescence, % of fluorescein is -0.0419% [at 18.6 µM]. The fluorescence, % of fluorescent control in [2] is 0.0128% [at 18.6 µM]; in assay [4], -0.0269% [at 18.6 µM]; in [6], 0.0418% [at 18.6 µM]. Moreover, the activity change in assay [3] is -0.037% [at 18.6 µM]. Also, in [5], the fluorescence, % of Rose Bengal is 0.0243% [at 18.6 µM]. Also, in assay [7], the fluorescence, % of fluorescein control is -0.0162% [at 18.6 µM]. Moreover, the Potency result in assay [16], in [10], in assay [11], in assay [12] and in assay [14] was “inactive” throughout. Further, the outcome in [17], in [9] and in assay [15] was inactive.

Consider `CCCC(=O)OC`, for which the compound was called inactive in [1], in assay [2], in assay [3], in assay [4], in assay [5] and in assay [6]. Further, the call in [7], in [8], in [9], in assay [15] and in assay [13] was inactive. The Potency result in [11], in [12] and in [14] was “inactive” throughout.

In the case of `CC(=O)c1ccc2ccc3ccccc3c2c1`, the result in assay [1], in [2], in assay [3], in [4], in assay [5] and in assay [6] was inactive. The compound was called inactive in [7], in assay [8], in assay [9], in [15] and in assay [13]. Also, the Potency in assay [11] was 60.8 µM (active). Moreover, the Potency entry in assay [14] is “inactive”.

`CCCOc1ccc(C(=O)OCCN(CC)CC)cc1N`: the outcome in assay [1], in assay [2], in assay [3], in assay [4], in assay [5] and in assay [6] was inactive. The compound was called inactive in [7], in assay [17], in assay [9], in assay [15] and in assay [13]. In addition, the Potency entry in [16] and in assay [14] was “inactive” in each case. For the same compound, the Potency was 9.44 µM (active) in assay [10], 6.68 µM (active) in assay [11] and 13.3 µM (active) in [12].

Regarding `CCCCCCC(=O)c1ccccc1`, the result in assay [1], in assay [2], in [3], in assay [4], in assay [5] and in assay [6] was inactive. Further, the compound was classed as inactive in assay [7], in assay [8], in assay [15] and in [13]. For the same compound, the Potency result in assay [10] was “inactive”.

Turning to `O=c1[nH]c(=O)c2cn[nH]c2[nH]1`, the outcome in assay [1], in assay [2], in [3], in assay [4], in assay [5] and in [6] was inactive. Moreover, the outcome in [7], in [17], in [9] and in assay [13] was inactive. The Potency entry in assay [16], in [10], in [12] and in [14] was “inactive” each time.

In the case of `CCOC(=O)COc1ccc2c(C)c(CCN(CC)CC)c(=O)oc2c1Cl`, the compound was called inactive in assay [1], in assay [2], in assay [3], in [4], in assay [5] and in assay [6]. Further, the compound was called inactive in assay [7], in assay [8], in assay [9] and in [15].

As to `CCN1CCN(C(=O)N[C@@H](C(=O)N[C@@H]2C(=O)N3C(C(=O)O)=C(CSc4nnnn4C)CS[C@H]23)c2ccc(O)cc2)C(=O)C1=O`, the compound was called inactive in [1], in [2], in [3], in assay [4], in [5] and in [6]. Moreover, the result in [7], in assay [8], in assay [9] and in assay [15] was inactive. Moreover, the Potency result in assay [10], in [11], in [12] and in assay [14] was “inactive” each time.

For the compound `CN(C)CCc1c[nH]c2ccc(C[C@H]3COC(=O)N3)cc12`, the result in assay [1], in assay [2], in assay [4], in assay [5], in [6] and in assay [7] was inactive. In addition, the result in assay [8], in assay [17], in assay [9], in assay [15] and in [13] was inactive. Moreover, the Potency entry in assay [16], in [10], in assay [11], in [12] and in assay [14] was “inactive” in each case.

With `C[n+]1ccccc1/C=N/O`, the fluorescence, % of fluorescein in assay [1] is -0.0429% [at 18.6 µM]. In addition, the fluorescence, % of fluorescent control in assay [2] was 0.0506% [at 18.6 µM]; in [4], -0.29% [at 18.6 µM]; in [6], -0.0014% [at 18.6 µM]; in [8] it was 0.0546% [at 18.6 µM]. In addition, in assay [3], the activity change was -0.0149% [at 18.6 µM]. Besides, the Potency entry in assay [16], in assay [10], in assay [12] and in [14] was “inactive” in each case. Also, the result in [17], in assay [9] and in assay [13] was inactive.

For `CC(=O)OC/C=C(/C)CCC=C(C)C`, the compound was called inactive in assay [1], in assay [2], in assay [4], in assay [5], in assay [6] and in [7]. The compound was classed as inactive in assay [8], in assay [17], in [9], in assay [15] and in [13]. For the same compound, the Potency entry in [16], in [10], in [12] and in [14] was “inactive” in each case.

Take `CCCCN1C(=O)c2ccccc2C1=O`: the compound was classed as inactive in [1], in assay [2], in assay [3], in assay [4], in assay [6] and in assay [7]. In addition, the outcome in assay [8], in [17], in assay [9] and in assay [13] was inactive. The Potency result in [16], in assay [10], in assay [11], in [12] and in assay [14] was “inactive” throughout.
